Measurements as given in PubChem BioAssay AID1028 (SRMLSC, 2008).
Entries with a potency or affinity are not part of this list.

Target: diphosphomevalonate decarboxylase (Streptococcus pneumoniae D39) (UniProt Q9FD53)
Assay: diphosphomevalonate decarboxylase inhibitor confirmation – biochemical, cuvette format, coupled NADH fluorescence (AID 1028)
Conditions: purified DPM-DC, rate, at 50 µM, active compounds read high;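 active = enzyme inhibitor confirmed by dose series, half-maximal inhibitory concentration at most 40 µM; inactive = the rest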

inhibition, inactive:
COc1ccccc1-c1nc2cc(N)ccc2o1 14.5%, COc1ccc2nc(-c3ccccc3C)oc2c1 4.59%, Nc1ccc2oc(-c3cccc(F)c3)nc2c1 10.4%, Cc1ccc(C)c(-c2nc3cc([N+](=O)[O-])ccc3o2)c1 1.75%
